Active and inactive are the calls of the source. Calls follow the shape of the dose curve; as a rule, active = well fitted curve in the direction sought with a large enough effect; inconclusive = small, poorly fitted or top-dose-only effect, or effect the other way, or another doubt; inactive = no such curve, though single readings can be large or run the other way.
assay: Inducers of the Endoplasmic Reticulum Stress Response (ERSR) in human glioma: Validation (AID 504836); details: human glioma cells, ER stress response reporter; series mostly up to 38.3 µM
How it was run: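 Stably transfected U87-MG human glioma cells carrying a GRP78-based luminescent sensor were seeded at 1000 cells/well, pin-dosed with compounds and incubated 16 h. Luciferase reagent was then added, and end-point luminescence was read after 10 min at room temperature.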

Structure (SMILES) | outcome
CC(=O)O[C@]1(C(C)=O)CC[C@H]2[C@@H]3C=C(Cl)C4=CC(=O)[C@@H]5C[C@@H]5[C@]4(C)[C@H]3CC[C@@]21C | inactive
CNCCCC1c2ccccc2C=Cc2ccccc21 | inactive
CC1=C(/C=C/C(C)=C/C=C/C(C)=C/C(=O)Nc2ccc(O)cc2)C(C)(C)CCC1 | inactive
CCN(CC)CCOC(=O)C1(C2CCCCC2)CCCCC1 | inactive
C[C@H]1c2cccc(O)c2C(O)=C2C(=O)[C@]3(O)C(O)=C(C(N)=O)C(=O)[C@@H](N(C)C)[C@@H]3[C@@H](O)[C@@H]21 | inactive
CN/C(=C\[N+](=O)[O-])NCCSCc1ccc(CN(C)C)o1 | inactive
Cc1cn([C@H]2C[C@H](N=[N+]=[N-])[C@@H](CO)O2)c(=O)[nH]c1=O | inactive
Clc1ccc2c(c1)C(N1CCNCC1)=Nc1ccccc1O2 | inactive
CCCNCC(O)COc1ccccc1C(=O)CCc1ccccc1 (stereo unspecified) | inactive
COc1cc2nc(N(C)CCCNC(=O)C3CCCO3)nc(N)c2cc1OC (stereo unspecified) | inactive
CC(C)OC(=O)C(C)(C)Oc1ccc(C(=O)c2ccc(Cl)cc2)cc1 | inactive
CC(C)NCC(O)COc1cccc2[nH]ccc12 (stereo unspecified) | inactive
CN[C@H]1CC[C@@H](c2ccc(Cl)c(Cl)c2)c2ccccc21 | inactive
CC(CN(C)C)CN1c2ccccc2CCc2ccccc21 (stereo unspecified) | inactive
COc1cc2nc(N3CCN(C(=O)C4COc5ccccc5O4)CC3)nc(N)c2cc1OC (stereo unspecified) | inactive
Cc1cccc(C)c1OCC(C)N (stereo unspecified) | inactive
O=C1CCC(N2C(=O)c3ccccc3C2=O)C(=O)N1 (stereo unspecified) | inactive
CN1CC(=O)N/C1=N/C(=O)Nc1cccc(Cl)c1 | inactive

Structure (SMILES) | outcome
Cc1cn([C@H]2C=C[C@@H](CO)O2)c(=O)[nH]c1=O | inactive
Fc1ccc([C@@H]2CCNC[C@H]2COc2ccc3c(c2)OCO3)cc1 | inactive
O=C1NC(=O)C(c2ccccc2)(c2ccccc2)N1 | inactive
O=C(c1ccc(OCCN2CCCCC2)cc1)c1c(-c2ccc(O)cc2)sc2cc(O)ccc12 | inactive
CCCN1C[C@H](CSC)C[C@@H]2c3cccc4[nH]cc(c34)C[C@H]21 | inactive
NC(=O)NO | inactive
C[C@](N)(Cc1ccc(O)c(O)c1)C(=O)O | inactive
Nc1nc(N)c2nc(-c3ccccc3)c(N)nc2n1 | inactive
CCCCNC(=O)NS(=O)(=O)c1ccc(C)cc1 | inactive
O=NN(CCCl)C(=O)NCCCl | inactive
CCN(CC)C(=S)SSC(=S)N(CC)CC | inactive
CN1CCN(CCCN2c3ccccc3Sc3ccc(C(F)(F)F)cc32)CC1 | inactive
COc1cc2nc(N3CCN(C(=O)c4ccco4)CC3)nc(N)c2cc1OC | inactive
Oc1ccc(C2CNCCc3c2cc(O)c(O)c3Cl)cc1 (stereo unspecified) | inactive
O=C(C1CCCCC1)N1CC(=O)N2CCc3ccccc3C2C1 (stereo unspecified) | inactive
CN(C)CC/C=C1\c2ccccc2COc2ccccc21 | inactive
Cc1ccccc1N1C(=O)c2cc(S(N)(=O)=O)c(Cl)cc2NC1C (stereo unspecified) | inactive
COc1ccc([C@@H]2Sc3ccccc3N(CCN(C)C)C(=O)[C@@H]2OC(C)=O)cc1 | inactive
